Measured values from PubChem BioAssay AID624168 (Sanford-Burnham Center for Chemical Genomics, 2012).
Where “and” joins values, the source holds several entries; their conditions need not be identical. Identical values can stand only once. Out of some 360,000 compounds screened, about 800 (0.22%) were called active. The sample holds actives, similar compounds and a random draw of the others, so the mix is not that of the screen.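 How the source made its calls: active means activation of at least 8% versus controls, or a plate z-score of at least 8; inactive means the rest.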

Test: activators of alpha-DG glycosylation, primary screen, uHTS, Pro5-aDG cells, AlphaScreen (AID 624168);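 further: Pro5 are CHO cells carrying HIG-tagged alpha-DG that lacks glycosylation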
Conditions: alpha-DG glycosylation AlphaScreen (IIH6), at 10 µM, active compounds read high, 0% Pro5, 100% B10-LARGE cell signal

activation, active:
COc1cccc(-c2nnc(NC(=O)c3ccc(S(=O)(=O)N(CC(C)C)CC(C)C)cc3)o2)c1 6.1%, Cc1cccc(CN2CCC(CNC(=O)Nc3ccc(F)c(Cl)c3)CC2)c1 5.2%, Cc1ccc(NC(=O)c2ccc(Oc3ncccn3)cc2)cc1 5.5%, Cc1ccccc1NCC(=O)N/N=C\c1ccc([N+](=O)[O-])s1 9.3%, CC(C)c1cc(Cn2c3ccccc3c(=O)n2C(C)Cn2cc(C3CC3)nn2)on1 (configuration not stated) 6.8%, COc1ccccc1N1CCN(C(=O)c2cc(-c3ccc(Br)cc3)on2)CC1 9.8%, CCn1cc(CN2CCC(C(=O)Nc3cccc(-c4cccc(Cl)c4)c3)CC2)c(C)n1 7.1%, O=C(NC(c1ccc(-c2ccccc2)cc1)c1cnccn1)C1CCN(CCOc2ccc(Cl)cc2Cl)CC1 (configuration not stated) 7.1%, CC(C)C(=O)NCC(c1cccs1)S(=O)(=O)c1ccc(F)cc1 (configuration not stated) 6.9%, Cc1cc(C)c2[nH]c(=O)c(CN(Cc3ccccc3)C(=S)NCCCN(C)C)cc2c1 8.7%, COc1ccc(CC(=O)Nc2nc(-c3ccc(F)c(F)c3)cs2)cc1OC 2.7%, COc1cc(CNCCN(C)C)ccc1OCc1c(F)cccc1Cl 8.5%, Nc1scc[n+]1Cc1cccc2cccnc12 1.9%, CCOC(=O)C1(CCOC)CCN(Cc2cc3ccccc3s2)CC1 2%

activation, inactive:
Clc1cc(NC2CCCCC2)ncn1 0.2%, Cc1ccsc1C(=O)NCCc1ccco1 -0.1%, O=C(NCC(=O)N(Cc1cccs1)C(C(=O)NC1CCCCC1)c1ccco1)c1cccs1 (configuration not stated) 0.5%, COc1cc(OC)cc(C(=O)NC(=S)N2CCN(c3ccc(C(F)(F)F)cc3[N+](=O)[O-])CC2)c1 0.3%, C[C@H](CO)N1C[C@H](C)[C@H](CN(C)CC2CC2)Oc2ccc(NC(=O)CCN3CCOCC3)cc2C1=O 0.2%, c1ccc2c(C[n+]3csc4ccccc43)cccc2c1 -0.1%, COc1ccc(CC(=O)OC(C)C(=O)Nc2ccc(S(N)(=O)=O)cc2)cc1 (configuration not stated) 0.1%, C=CCOc1cccc(CNn2cn[nH]c2=S)c1 0%, Cc1ccc(S(=O)(=O)N2CCCCC2)cc1NC(=O)[C@@H]1CCCN1C(=O)c1cccs1 0.1%, CC(=O)Oc1cccc(N2C(=O)CC(Nc3ccc(N4CCOCC4)cc3)C2=O)c1 (configuration not stated) 0.6%, CCn1cc(CN2CCC(C(=O)Nc3cccc(-c4cccc(Cl)c4)c3)CC2)cn1 3.4%, CCOC(=O)c1ccc(NC(=O)CS(=O)(=O)c2cn(CC)c3ccccc23)cc1 -0.1%, O=C(Oc1ccccc1C(=S)N1CCCCC1)c1cc([N+](=O)[O-])cc([N+](=O)[O-])c1 -0.2%, O=C(NCc1cccnc1)c1ccc(CS(=O)(=O)c2ccc(Br)cc2)o1 -0.2%, Cc1cccc2cc(CN(Cc3cccs3)C(=S)NCc3ccco3)c(=O)[nH]c12 0%, CCCN(CCC)C(=O)C1c2ccccc2Oc2ccccc21 0.2%, CCOc1ccccc1Nc1nnc(SCC(=O)Nc2cc(C)on2)s1 -0.2%, O=C(Nc1cccc(-c2cccc(Cl)c2)c1)C1CCN(C2CCC2)CC1 1.9%, OC[C@@H]1CN(C2CCCC2)C[C@H](n2cnc3c(NC4CCC4)ncnc32)O1 0.3%, COC(=O)C(Cc1c[nH]c2ccccc12)NC(=O)CCNC(=O)c1ccco1 (configuration not stated) 0.2%, O=C(Nc1ccc(-n2ccnc2P(=O)(O)c2ccccc2)cc1)c1ccccc1Br -0.1%, Cc1ccc(NC(=O)c2sccc2C)cc1[N+](=O)[O-] 0%, CC(C)C(c1nnnn1C(C)(C)C)N1CCN(Cc2cccnc2)CC1 (configuration not stated) -0.3%, O=C(NCCN1CCOCC1)Nc1cccc(Cl)c1 -0.1%, Cc1c(CCOC(=O)CC23CC4CC(CC(C)(C4)C2)C3)sc[n+]1Cc1ccc([N+](=O)[O-])cc1 0.1% and -0.2%, OC(COc1ccc(F)cc1Cl)CN1CCc2ccccc2C1 (configuration not stated) 0.1%, COc1ccc(C23NCCN2C(=O)c2ccccc23)cc1 (configuration not stated) -0.1%, O=C(Nc1cc(S(=O)(=O)Nc2ccc(Cl)cc2)ccc1O)c1ccc(F)cc1F 0.4%, CC(NCc1ccccc1OC1CCCC1)c1ccccc1 (configuration not stated) 0.5%, COc1cccc(CN(C)CC2CCCN(CCc3ccc(Cl)cc3)C2)c1OC (configuration not stated) 0%, CCn1c(SCc2cccc(C(=O)O)c2)nnc1-c1ccc(Cl)cc1 0%, COc1cc(C(C)=O)ccc1OC(=O)CN1C(=O)c2ccccc2C1=O -0.1%, Cc1ccc(C(NC(=O)C2CCN(CCOc3ccc(Cl)cc3Cl)CC2)c2ccccn2)cc1 (configuration not stated) 0.4%, OC(CN=c1sc2ccccc2n1CC(O)COc1ccccc1)COc1ccccc1 (configuration not stated) 0.6%, Cc1nn(-c2ccccc2)c2c1C(c1cccc([N+](=O)[O-])c1)N(c1ccccc1)C(=O)N2 (configuration not stated) -0.2%, CN(O)C(=S)c1ccccc1 -0.2%, Cc1cccc(C)c1NC(=O)N1CC=C(n2c(=O)[nH]c3ccccc32)CC1 0.1%, O=C1OCCOC2CCCc3oc(-c4ccccc4)c1c32 (configuration not stated) 0.5%, O=C(NCc1ccc(F)cc1)C1CCN(C(=O)Nc2ccc(F)cc2)CC1 -0.1%, CS(=O)(=O)N(CC(=O)N1CCCCCC1)c1cccc(Cl)c1Cl -0.1%, COc1ccc(NC(=O)COc2ccc(C(=O)c3ccc(F)cc3)cc2)cc1S(N)(=O)=O 0%, OC(CN1C2=NCCCN2c2ccccc21)c1ccc(Br)cc1 (configuration not stated) 0.6%, CCN(CC)CC1(O)CCN(C(=O)c2ccc(Cl)c(Cl)c2)CC1 -0.1%, Cc1c(C(=O)N(C)CCc2cnn(C)c2)oc2c(F)cccc12 0.2%, CNC1(c2nnnn2-c2c(C)cccc2C)CCOC(C)(C)C1 (configuration not stated) 0.1%, Cc1cc(C)c(C#N)c(SCC(=O)NN2CC(=O)N(c3ccccc3F)CC2=O)n1 -0.2%, CC(=O)N1CSCC1C(=O)O (configuration not stated) 0.1%, COc1ccc(C2(CNC(=O)Cc3ccc(OC)c(OC)c3)CCCC2)cc1 -0.3%, CCc1noc(C)c1C(=O)N1CCCSC1=Nc1ccccc1OC -0.1%, CC1CCCN(S(=O)(=O)c2ccc(N(C(=O)c3cnccn3)C(C(=O)NC3CCCCC3)c3cccs3)cc2)C1 (configuration not stated) -0.1%, Cc1ccccc1NC(=O)CCNS(=O)(=O)c1ccc2[nH]c(=O)oc2c1 -0.2%, COc1ccc(C2c3[nH]c4ccccc4c3C[C@H]3C(=O)N(CC(C)C)CC(=O)N23)c(OC)c1 (some centres not stated) 0.3%, Cc1nc2nc[nH]n2c(=O)c1NC(=O)c1cccc(OCC(C)C)c1 0.1%, Cc1ccc(N2C(=O)SC(N(CC(=O)O)c3ccc(C)cc3)C2=O)cc1 (configuration not stated) 1.3%, O=S(=O)(Nc1ccc(OC(F)(F)F)cc1)c1cccc2nonc12 -0.1%, Cc1ccc(C(=O)C(=S)N2CCOCC2)cc1 0%, C[C@H](CO)N1C[C@H](C)[C@H](CN(C)C(=O)Nc2ccc(C(F)(F)F)cc2)Oc2c(NC(=O)c3ccncc3)cccc2C1=O -0.2%, Cc1ccc(NS(=O)(=O)c2c(C)[nH]c(C)c2C(=O)N2CCCCC2)c(C)c1 -0.1%, O=C(Cn1nnc(N2CCCCC2)n1)c1ccc(Cl)c(Cl)c1 -0.1%, CC(Sc1nnc(-c2ccccc2F)n1C1CC1)C(N)=O (configuration not stated) 0.1%, CC(OC(=O)C1CC(=O)N(Cc2ccccc2)C1)C(=O)Nc1ccccc1[N+](=O)[O-] (configuration not stated) 0.2%, COCCN(C(=O)C(C)C)c1nnc(-c2ccc(C(C)(C)C)cc2)s1 0.5%, Cc1ccc(OCc2nnc(SC3CCc4ccccc4C3=O)n2C)cc1 (configuration not stated) 0%, CCc1cccc(C)c1NC(=O)COC(=O)CC1CCCC1 0.2%, O=C(Cn1c(=O)sc2ccccc21)Nc1ccc2c(c1)OCCO2 0.4%, CC(=O)N(c1ccc2oc(=O)sc2c1)S(=O)(=O)c1ccc(C)cc1 0%, O=C1C(=O)N(c2ccccc2)c2ccccc21 2.6%, Cc1ccc(CSc2ccc(S(=O)(=O)N3CCCCC3)cn2)cc1 0.2%, COc1ccc(Cl)cc1NC(=O)NCC1CCN(Cc2ccccc2F)CC1 1%, COCCn1c(SCC(=O)c2[nH]c(C)c(C(C)=O)c2C)nc2ccccc2c1=O 0%, Cc1ccc(F)c(S(=O)(=O)NC(=O)C2(C)CCN2C(=O)c2ccco2)c1 (configuration not stated) -0.2%, COc1ccccc1OCCn1c(SCC(N)=O)nc2ccccc21 0%, COc1ccccc1OCC(=O)Nc1c2c(nn1-c1ccc(F)cc1)CS(=O)(=O)C2 -0.1%
